Inconclusive results are not listed. The source made the active and inactive calls. Unless noted, calls follow the shape of the dose curve; as a rule, active = well fitted curve in the direction sought with a large enough effect in the repeat runs; inconclusive = weak or mixed curves; inactive = no such curve, though single readings can be large; an effect the other way counts as inactive or inconclusive.
Columns and labels:
[1] = qHTS assay to identify small molecule antagonists of the estrogen related receptor (ERR) signaling pathway from Tox21 library - cell viability counter screen (AID 1224834); also: nearly all actives have a fitted effect of over 30% in size
Summary of the method: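 Seeded ERR cells were rested 6 h at 37 C/5% CO2 before compounds, positive and negative controls or DMSO were added. Incubation continued for 17.5 h, and viability was then quantified by CellTiter-Fluor fluorescence.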

[2] = biological target: Luciferin 4-monooxygenase (Photinus pyralis) (UniProt P08659); assay: qHTS assay to identify small molecule inhibitors of firefly luciferase (AID 1224835); also: nearly all actives have a fitted effect of over 25% in size
Chain of Luciferin 4-monooxygenase (Photinus pyralis) (P08659 whole entry, looked up): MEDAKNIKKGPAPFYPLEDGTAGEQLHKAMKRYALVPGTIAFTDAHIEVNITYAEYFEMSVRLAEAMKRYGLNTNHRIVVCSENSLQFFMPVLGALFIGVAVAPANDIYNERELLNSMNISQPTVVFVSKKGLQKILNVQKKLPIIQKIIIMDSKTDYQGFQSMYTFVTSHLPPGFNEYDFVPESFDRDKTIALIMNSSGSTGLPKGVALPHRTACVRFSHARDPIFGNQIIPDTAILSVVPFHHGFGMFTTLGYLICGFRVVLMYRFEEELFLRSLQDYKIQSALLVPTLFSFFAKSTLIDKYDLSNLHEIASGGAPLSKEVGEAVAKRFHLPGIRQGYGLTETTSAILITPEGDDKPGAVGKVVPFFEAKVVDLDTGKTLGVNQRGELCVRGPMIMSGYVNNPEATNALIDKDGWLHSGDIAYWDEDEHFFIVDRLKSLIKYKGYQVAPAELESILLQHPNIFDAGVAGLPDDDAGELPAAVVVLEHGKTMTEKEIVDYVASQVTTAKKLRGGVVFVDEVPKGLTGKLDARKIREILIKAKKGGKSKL
Summary of the method: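 Quantitative HTS format; KM concentrations of both substrates. Purified P. pyralis FLuc activity quantified from luminescence images.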

[3] = qHTS assay to identify small molecule agonists of the constitutive androstane receptor (CAR) signaling pathway - cell viability counter screen (AID 1224836); also: nearly all actives have a fitted effect of over 45% in size
Summary of the method: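 Compound titrations (15 concentrations) went onto HepG2-CYP2B6-hCAR cells 4 h after seeding, alongside PK11195 at a final 0.75 uM; a 23 h, 37 C/5% CO2 incubation preceded CellTiter-Fluor viability measurement.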

[4] = qHTS assay to identify small molecule antagonists of the constitutive androstane receptor (CAR) signaling pathway - cell viability counter screen (AID 1224837); also: nearly all actives have a fitted effect of over 45% in size
Summary of the method: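 To flag cytotoxic false antagonists, HepG2 hCAR/CYP2B6-2.2kb cells were treated 23 hr with 15-concentration compound series and 50 nM CITCO at 37 C/5% CO2; CellTiter-Fluor fluorescence was the measured end point.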

[5] = biological target: Nuclear receptor subfamily 1 group I member 3 (Homo sapiens) (UniProt Q14994); assay: qHTS assay to identify small molecule antagonists of the constitutive androstane receptor (CAR) signaling pathway (AID 1224838);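 also: HepG2 cells stably expressing hCAR with CYP2B6 luciferase reporter stimulated by CITCO; nearly all actives have a fitted effect of over 40% in size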
Chain of Nuclear receptor subfamily 1 group I member 3 (Homo sapiens) (Q14994 whole entry, looked up): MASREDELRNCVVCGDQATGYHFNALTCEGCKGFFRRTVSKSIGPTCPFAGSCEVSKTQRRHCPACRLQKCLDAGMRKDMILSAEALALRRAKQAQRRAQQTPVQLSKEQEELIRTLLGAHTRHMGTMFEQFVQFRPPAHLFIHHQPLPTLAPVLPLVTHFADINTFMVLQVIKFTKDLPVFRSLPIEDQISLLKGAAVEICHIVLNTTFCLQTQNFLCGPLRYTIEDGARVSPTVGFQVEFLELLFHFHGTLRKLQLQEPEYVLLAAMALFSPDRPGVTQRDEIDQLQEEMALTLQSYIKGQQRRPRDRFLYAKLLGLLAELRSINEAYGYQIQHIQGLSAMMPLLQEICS
Summary of the method: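 Human hepatoma HepG2 cells expressing hCAR and a CYP2B6 promoter (2.2 kb) luciferase construct; compound titration (15 points) with 50 nM CITCO final, 24 h at 37 C/5% CO2; luminescence via ONE-Glo after 30 min at room temperature.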

[6] = biological target: Nuclear receptor subfamily 1 group I member 3 (Homo sapiens) (UniProt Q14994); assay: qHTS assay to identify small molecule agonists of the constitutive androstane receptor (CAR) signaling pathway (AID 1224839);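 also: HepG2 cells stably carrying human CAR and a CYP2B6 luciferase reporter; nearly all actives have a fitted effect of over 15% in size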
Summary of the method: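 In this screen, CAR-driven CYP2B6 promoter activity is measured by luminescence in HepG2-CYP2B6-hCAR cells after 24 h with test compounds and 0.75 uM PK11195 (final concentration).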

[7] = qHTS assay to identify small molecule antagonists of the estrogen related receptor signaling pathway with the pleiotropic PPARgamma coactivator (PGC) from Tox21 10K library - cell viability counter screen (AID 1224840; active = well fitted cell-killing curve with a large enough effect in the repeat runs, not every such curve was filed as active; also: nearly all actives have a fitted effect of over 40% in size)
Summary of the method: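 Seeded PGC/ERR cells (2,000/well, 6 h, 37 C/5% CO2) get compound by pin tool; 17.5 h incubation at 37 C; CellTiter-Fluor added, 30 min, fluorescence measured.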

[8] = qHTS assay to identify small molecule antagonists of the estrogen related receptor signaling pathway with the pleiotropic PPARgamma coactivator (PGC) from Tox21 10K library (AID 1224841; call rule not given here; also: actives are mostly falling curves and most rising ones were filed inactive; nearly all actives have a fitted effect of over 50% in size; also: potency is read from the fitted curve at half-maximal effect)
Summary of the method: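 Test chemicals dissolved in DMSO were applied to pre-incubated (6 h) PGC/ERR cells at 2,000 cells/well for an 18 h, 37 C treatment; reporter luminescence was then read using One-Glo.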

[9] = qHTS assay to identify small molecule agonists of the estrogen related receptor signaling pathway with the pleiotropic PPARgamma coactivator (PGC) from Tox21 10K library (AID 1224842); also: nearly all actives have a fitted effect of over 15% in size
Summary of the method: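 PGC/ERR reporter cells (NTP line) were seeded 2,000 per well, rested 6 h at 37 C/5% CO2, then pin-dosed with compounds in DMSO for 18 h at 37 C; luciferase read by One-Glo luminescence after 30 min at room temperature.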

[10] = qHTS assay to identify small molecule agonists of the hypoxia (HIF-1) signaling pathway - cell viability counter screen (AID 1224844; calls by dose curve; also: nearly all actives have a fitted effect of over 50% in size)
Summary of the method: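 HRE-bla ME-180; 0.5% dFBS; cpd 17 h, 37C, 5% CO2; CellTiter-Glo lum., 30 min RT, post-FRET read, same wells.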

[11] = qHTS assay to identify small molecule agonists of H2AX (AID 1224845; active = well fitted activation curve with a large enough effect in the signal ratio in the repeat runs, not every such curve was filed as active; the % refers to the signal ratio)
Summary of the method: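 Wild-type CHO-K1 cells plated overnight, then exposed 3 hr at 37C to compounds at 15 concentrations (0.76% DMSO). Lysed, then HTRF anti-pH2AX(S139)-cryptate/anti-H2AX-d2 detection after 24 hr at room temperature; emissions 665 and 620 nm.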

[12] = qHTS assay to identify small molecule agonists of the hypoxia (HIF-1) signaling pathway (AID 1224846; active = well fitted activation curve with a large enough effect in the signal ratio in the repeat runs, not every such curve was filed as active; the % refers to the signal ratio)
Summary of the method: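 Reporter induction in HRE-bla ME-180 cells is taken as agonism: cells sit 5 hrs after plating, receive compounds or DMSO only, incubate 17 hrs at 37C under 5% CO2, and are loaded with CCF4-AM for beta-lactamase FRET measurement.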

[13] = qHTS assay to identify small molecule agonists of H2AX - cell viability counter screen (AID 1224847; calls by dose curve; also: top concentration of the series differs between compounds; nearly all actives have a fitted effect of over 30% in size)
Summary of the method: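 Read-out: CellTiter-Glo luminescence, 30 min RT. Cells: wild-type CHO-K1, 1000/well, 10% FBS, plated overnight at 37C. Treatment: 15 concentrations, 3 hr, 37C, 0.76% DMSO.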

[14] = qHTS assay to identify small molecule antagonists of the estrogen related receptor (ERR) signaling pathway from Tox21 library (AID 1224848); also: nearly all actives have a fitted effect of over 50% in size; also: potency is read from the fitted curve at half-maximal effect
Summary of the method: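 First, 2,000 ERR cells per well were plated and held 6 h at 37 C/5% CO2. Next, compounds in DMSO were pinned in and left 18 h at 37 C. Finally, ONE-Glo was added and luminescence read after 30 min at room temperature.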

[15] = qHTS assay to identify small molecule agonists of the estrogen related receptor (ERR) signaling pathway from Tox21 library (AID 1224849; calls by dose curve; also: nearly all actives have a fitted effect of over 15% in size); conditions: ERR reporter cell line, ONE-Glo luciferase, 18 h; at 92.4 µM (top of the series) unless noted
Summary of the method: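 Tox21 compounds tested for ERR agonism in an NTP reporter cell line: 18 h treatment at 37 C, then ONE-Glo luminescence.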

[16] = qHTS RealTime-Glo MT Cell Viability Assay in HepG2 cells - 24 hour (AID 1224867); also: nearly all actives have a fitted effect of over 50% in size
Summary of the method: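 Cell number in HepG2 cultures estimated from NanoLuc luminescence generated by metabolic reduction of a prosubstrate by living cells. The homogeneous, nonlytic format allowed repeated reads at 0, 8, 16, 24, 32 and 40 h of compound exposure.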

[17] = qHTS RealTime-Glo MT Cell Viability Assay in HEK293 cells - 32 hour (AID 1224868)
Summary of the method: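 Homogeneous bioluminescent viability format in HEK293 cells (600 cells/well). Following 5 h at 37 C/5% CO2, 23 nL compound was pintooled; the signal was measured repeatedly during 40 h incubation.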

[18] = qHTS RealTime-Glo MT Cell Viability Assay in HepG2 cells - 40 hour (AID 1224870); also: nearly all actives have a fitted effect of over 50% in size
Summary of the method: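 HepG2 cells mixed with RealTime-Glo MT reagents (NanoLuc plus cell-permeant prosubstrate) were seeded at 600 cells/well, incubated 5 h at 37 C/5% CO2, then pinned with compounds in DMSO; nonlytic luminescence tracked viability during 40 h treatment.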

[19] = biological target: Thyrotropin receptor (Homo sapiens) (UniProt P16473); assay: qHTS assay to identify small molecule agonists of the thyroid stimulating hormone receptor (TSHR) signaling pathway (AID 1224843; calls by dose curve; also: nearly all actives have a fitted effect of over 45% in size)
Chain of Thyrotropin receptor (Homo sapiens) (P16473 whole entry, looked up): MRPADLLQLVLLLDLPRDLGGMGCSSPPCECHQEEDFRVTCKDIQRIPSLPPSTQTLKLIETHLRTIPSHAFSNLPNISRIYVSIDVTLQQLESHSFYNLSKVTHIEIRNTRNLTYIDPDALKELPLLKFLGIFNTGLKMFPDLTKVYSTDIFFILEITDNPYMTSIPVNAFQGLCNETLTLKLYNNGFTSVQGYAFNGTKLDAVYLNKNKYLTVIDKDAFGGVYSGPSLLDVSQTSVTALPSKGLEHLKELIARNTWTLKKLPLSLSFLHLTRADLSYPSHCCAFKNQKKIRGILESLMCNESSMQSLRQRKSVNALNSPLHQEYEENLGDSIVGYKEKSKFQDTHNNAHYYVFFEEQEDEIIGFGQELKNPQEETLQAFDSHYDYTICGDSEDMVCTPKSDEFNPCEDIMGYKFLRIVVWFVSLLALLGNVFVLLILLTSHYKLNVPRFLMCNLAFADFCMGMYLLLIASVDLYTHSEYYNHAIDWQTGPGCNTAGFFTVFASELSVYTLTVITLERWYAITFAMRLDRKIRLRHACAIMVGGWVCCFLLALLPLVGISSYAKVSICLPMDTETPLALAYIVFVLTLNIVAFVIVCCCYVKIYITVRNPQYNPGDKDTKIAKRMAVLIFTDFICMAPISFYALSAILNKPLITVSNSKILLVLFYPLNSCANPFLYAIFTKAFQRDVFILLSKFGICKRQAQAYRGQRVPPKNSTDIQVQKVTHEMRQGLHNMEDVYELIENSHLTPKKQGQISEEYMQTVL
Summary of the method: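 Compounds are titrated over 15 concentrations, in triplicate, onto TSHR-HEK293 cells seeded at 800/well. Plates sit 30 min at room temperature before cAMP-d2 and anti-cAMP cryptate are added; signal is read after a further hour.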

[20] = A CellTox Green Cytotoxicity Assay to monitor cytotoxicity in HEK293 cells - 0 hour (AID 1224869); also: nearly all actives have a fitted effect of over 50% in size
Summary of the method: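 Tox21 screen in HEK293: membrane-impermeant cyanine dye fluoresces on binding dead-cell DNA; compound pinned 5 h post-seeding, plates held at 37 C, signal read repeatedly through 40 h.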
% is scaled to controls: 0 for no effect and ±100 for the full control effect.

Nc1ccc(S(=O)(=O)O)cc1
inactive: Potency [1] | Potency [2] | Potency [3] | Potency [4] | Potency [5] | Potency [6] | Potency [7] | Potency [8] | Potency [9] | Potency [10] | Potency [11] | outcome [12] | Potency [13] | Potency [14] | activity change, positive = activation [15] 2.73% | Potency [16] | Potency [17] | Potency [18]

Cc1nc2ccccc2s1
active: Potency [8] 48.9 µM
inactive: Potency [1] | Potency [2] | Potency [3] | Potency [4] | Potency [5] | Potency [6] | Potency [7] | Potency [9] | Potency [19] | Potency [10] | Potency [11] | outcome [12] | Potency [13] | activity change, positive = activation [15] 1.14% | Potency [16] | Potency [17] | Potency [20] | Potency [18]

CCCCC(CC)C(=O)OCCOCCOCCOCCOC(=O)C(CC)CCCC (configuration not stated)
inactive: Potency [1] | Potency [2] | Potency [3] | Potency [4] | Potency [5] | Potency [6] | Potency [7] | Potency [9] | Potency [10] | Potency [11] | outcome [12] | Potency [13] | activity change, positive = activation [15] -33% | Potency [16] | Potency [18]
active: Potency [14] 30.6 µM

C1COCO1
inactive: Potency [1] | Potency [2] | Potency [3] | Potency [4] | Potency [5] | Potency [6] | Potency [7] | Potency [8] | Potency [9] | Potency [19] | Potency [10] | Potency [11] | outcome [12] | Potency [13] | Potency [14] | activity change, positive = activation [15] -2.3% | Potency [16] | Potency [20] | Potency [18]

C[Si]1(C)O[Si](C)(C)O[Si](C)(C)O1
inactive: Potency [1] | Potency [2] | Potency [3] | Potency [4] | Potency [5] | Potency [6] | Potency [7] | Potency [8] | Potency [9] | Potency [19] | Potency [10] | Potency [11] | outcome [12] | Potency [13] | Potency [14] | activity change, positive = activation [15] -9.67% | Potency [16] | Potency [17] | Potency [20] | Potency [18]

CC(C)(C)C(=O)O
inactive: Potency [1] | Potency [2] | Potency [3] | Potency [4] | Potency [5] | Potency [6] | Potency [7] | Potency [8] | Potency [9] | Potency [19] | Potency [10] | Potency [11] | outcome [12] | Potency [13] | Potency [14] | activity change, positive = activation [15] 3.7% | Potency [16] | Potency [17] | Potency [20] | Potency [18]

COC(=O)c1cc(S(N)(=O)=O)ccc1OC
inactive: Potency [1] | Potency [2] | Potency [3] | Potency [4] | Potency [5] | Potency [6] | Potency [7] | Potency [8] | Potency [9] | Potency [19] | Potency [10] | Potency [11] | outcome [12] | Potency [13] | Potency [14] | activity change, positive = activation [15] -0.548% [at 42.5 µM] | Potency [16] | Potency [17] | Potency [20] | Potency [18]
